# Screening results (PubChem)
# The list is not random: actives were taken first. Their share in the collection is about 11%.
# L3MBTL1 inh – qHTS Assay for the Inhibitors of L3MBTL1; Lethal(3)malignant brain tumor-like protein 1 (Homo sapiens), Q9Y468; AlphaScreen L3MBTL1–H3K9me1 peptide binding; Potency, µM (doses to about 57.1 µM), for the others: top-dose activity, negative = inhibition, hits mostly inhibitors; hit rate 0.66% among 230,000; AID 485360, 2010; also: % is scaled to controls: 0 for no effect and ±100 for the full control effect; nearly all actives have a fitted effect of over 60% in size
#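 L3MBTL1 50 nM + b-AHA-H3(1-15)K9me1 75 nM, 30 min RT; compound added, 30 min RT; streptavidin donor/Ni-chelate acceptor beads 10 ug/mL each final, 30 min RT dark; AlphaScreen read.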
# G9a inh – qHTS Assay for Inhibitors of Histone Lysine Methyltransferase G9a. Histone-lysine N-methyltransferase EHMT2 (Homo sapiens), Q96KQ7. Potency, µM (doses to about 102 µM), inactives show top-dose activity, negative = inhibition, hits mostly inhibitors. hit rate 8.8% among 350,000. G9a H3K9 monomethylation, AlphaScreen, 2 h. AID 504332, 2011; also: % is scaled to controls: 0 for no effect and ±100 for the full control effect; nearly all actives have a fitted effect of over 75% in size
# Target sequence (Q96KQ7 913-1193 limits assumed): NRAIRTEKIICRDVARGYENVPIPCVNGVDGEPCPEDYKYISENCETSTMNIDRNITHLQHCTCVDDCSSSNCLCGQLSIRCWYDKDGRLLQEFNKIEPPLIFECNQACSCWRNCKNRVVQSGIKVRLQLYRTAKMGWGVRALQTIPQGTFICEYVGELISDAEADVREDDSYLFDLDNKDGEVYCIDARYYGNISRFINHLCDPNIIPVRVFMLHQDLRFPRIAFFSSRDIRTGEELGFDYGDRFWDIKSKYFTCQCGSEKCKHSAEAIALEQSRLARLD
#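 G9a (20 nM) preincubated 15 min RT with compounds, then 500 nM biotinylated H3K9 peptide and 20 uM SAM added; 2 h RT reaction. Monomethyl-H3K9 product detected by AlphaScreen with anti-H3K9me1 antibody, streptavidin donor and anti-rabbit IgG acceptor beads.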
# BAZ2B block – qHTS Assay for Inhibitors of BAZ2B. Bromodomain adjacent to zinc finger domain protein 2B (Homo sapiens), Q9UIF8. AlphaScreen BAZ2B-H3K14Ac peptide displacement. Potency, µM (doses to about 114 µM), without a hit: top-dose activity change, negative = inhibition, most hits filed as inhibitors. hit rate 4.4% among 360,000. AID 504333, 2011; also: % is scaled to controls: 0 for no effect and ±100 for the full control effect; nearly all actives have a fitted effect of over 60% in size
#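 AlphaScreen displacement of biotin-H3(5-23)K14Ac peptide (50 nM final) from BAZ2B (50 nM final) in PBS pH 7.4, 0.01% Tween-20; complex preformed 30 min RT, then compounds (top 110 uM) 30 min RT, beads 20 min dark.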
# HP1b chromo inh – HTS for Inhibitors of HP1-beta Chromodomain Interactions with Methylated Histone Tails | Chromobox protein homolog 1 (Homo sapiens), P83916 | AlphaScreen HP1-beta / biotin-H3K9me3 peptide binding | Potency, µM (doses to about 114 µM), for inactives: top-dose activity change, negative = inhibition, hits mostly inhibitors | hit rate 0.56% among 390,000 | AID 540317, 2011; also: nearly all actives have a fitted effect of over 70% in size
# Target sequence (P83916 whole entry, looked up): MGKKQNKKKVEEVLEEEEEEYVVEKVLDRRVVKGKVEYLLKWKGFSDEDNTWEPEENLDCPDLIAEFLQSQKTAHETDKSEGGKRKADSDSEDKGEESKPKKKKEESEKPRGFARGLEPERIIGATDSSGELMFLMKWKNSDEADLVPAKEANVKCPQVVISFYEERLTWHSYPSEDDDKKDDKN
#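 Compound inhibition of the preformed complex between 50 nM HP1-beta and 50 nM biotinylated H3K9me3 peptide was read by AlphaScreen. Buffer was PBS pH 7.4 with 0.01% Tween-20. Incubations ran 30 min at room temperature, with 10 ug/mL donor/acceptor beads.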
# JMJD2A Tudor inh – qHTS Assay for Inhibitors of JMJD2A-Tudor Domain. Lysine-specific demethylase 4A (Homo sapiens), O75164. AlphaScreen JMJD2A-Tudor / H3K4me3 peptide binding. Potency, µM (doses to about 114 µM), for the others: top-dose activity change, negative = inhibition, most hits filed as inhibitors. hit rate 4.4% among 390,000; also: % is scaled to controls: 0 for no effect and ±100 for the full control effect; nearly all actives have a fitted effect of over 50% in size
# * = called active by the depositor; ? = inconclusive; / = not tested or not shown; [ ] = another dose, or the depositor's remark. Calls follow the shape of the dose curve; as a rule, active = well fitted inhibition curve with a large enough effect; inconclusive = small, poorly fitted or top-dose-only effect; inactive = no such curve, though single readings can be large or run the other way. Potency is read from the fitted curve at half-maximal effect.
SMILES,L3MBTL1 inh,G9a inh,BAZ2B block,HP1b chromo inh,JMJD2A Tudor inh
COc1cccc(OC)c1OCCCOc1cccc2cccnc12,-3.4%,14.8%,-18.7%,24.0%,-14.5%
Cc1c(C(=O)N(Cc2ccc(N(C)C)cc2)C2CCS(=O)(=O)C2)oc2ccccc12 (stereo not given),-16.7%,12.6µM*,28.2µM*,?,14.1µM*
COc1ccc(NC(=O)c2cnc[nH]2)cc1,/,26.1%[59 µM],-22.6%,45.4%,-10.1%
Cc1cc(C(F)(F)F)nn1CC(=O)Nc1ccc2c(c1)OCO2,/,24.0%,-13.0%,20.8%,-19.7%
CCOC(=O)CC1C(=O)NCCN1C(=S)NC(=O)c1ccccc1OC (stereo not given),/,/,-0.9%,-11.8%,28.2µM*
Cc1ccc(N2C(=O)[C@@H]3CSC(c4ccc(Cl)cc4)N3C2=O)cc1 (stereo not given in full),/,1.5%[59 µM],3.9%,41.9%,4.0%
O=C(NNS(=O)(=O)c1ccccc1)c1ccc([N+](=O)[O-])cc1,7.2%,-50.5%,-15.9%,44.9%,-6.5%
CCN1CCN(C(=O)CS(=O)Cc2nc(-c3cccc(C)c3)oc2C)CC1 (stereo not given),/,-3.3%,-5.4%,45.3%,-16.8%
O=C(/C=C\c1ccccc1)Oc1cccc2cccnc12,?,22.8%,39.8µM*,39.7%,2.9%
CCS(=O)(=O)N1CCc2cc(C(=O)N3CCN(c4ccccc4)CC3)ccc21,/,-35.0%[59 µM],4.1%,50.6%,3.3%
OCn1ncn(-c2ccccc2)c1=S,/,?,-12.2%,18.5%,35.5µM*
COCc1nnc(NC(=O)C2CC(=O)N(c3ccc(C)c(Cl)c3)C2)s1 (stereo not given),-1.9%,15.8µM*,-5.3%,-8.4%,-12.8%
Cc1nc(-c2cccc(S(=O)(=O)N3CCOCC3)c2)cs1,-4.9%,?,-1.3%,-16.3%,-26.7%
COc1ccc(OCC(=O)OCc2cc(=O)n3nc(C4CCCCC4)sc3n2)cc1,/,-2.1%[59 µM],-11.9%,?,-29.0%
COc1ccc(CCNc2nc(-c3ccccn3)cs2)cc1OC,/,?,22.4µM*,7.8%[57 µM],?
COCCN(Cc1cc2cc3c(cc2nc1Cl)OCO3)C(=O)c1ccc(C)cc1,28.2µM*,-24.1%,10µM*,16.3%,-7.4%
CC[C@]12c3[nH]c4cc(-c5ccco5)ccc4c3CCN1C(=O)[C@@H](CC(=O)NCc1ccco1)C[C@@H]2C(=O)N1CCN(C(=O)c2ccco2)CC1,35.5µM*,/,/,-25.4%,?
COc1cc([N+](=O)[O-])ccc1-c1ccc(/C=C2\C(=O)ON=C2c2ccccc2)o1,/,/,/,-27.9%[57 µM],?
COc1ccc2c(c1)CCc1c(C(=O)Nc3c(C)nn(Cc4ccc(C)cc4)c3C)noc1-2,/,-31.8%[59 µM],-28.9%,3.1%,1.4%
CCOC(=O)c1ccc(NC(=O)c2nc[nH]c2C(=O)N(CC)CC)cc1,/,?,-2.1%,37.2%,-24.6%
CC(=O)C1=C(O)C=C(c2ccco2)CC1c1ccco1 (stereo not given),-9.2%,?,56.2µM*,4.9%,-31.0%
Cc1c(C)c2c(c(C)c1O)CCC(C)(C(=O)O)O2 (stereo not given),-11.1%,14.1µM*,4.9%,19.3%,-2.2%
CCCCOc1cccc(C(=O)N(Cc2sccc2C)C2CCS(=O)(=O)C2)c1 (stereo not given),/,-30.0%[59 µM],-1.7%,37.3%,-12.2%
COc1ccccc1N1Cc2ccccc2C1,-13.0%,10µM*,56.2µM*,1.5%,50.1µM*
CN(CC(=O)NCc1ccccc1)S(=O)(=O)c1ccc2[nH]c3c(c2c1)CCCC3,/,?,?,0.7%,?
SMILES,L3MBTL1 inh,G9a inh,BAZ2B block,HP1b chromo inh,JMJD2A Tudor inh
COc1ccccc1/C=C/c1onc(C)c1S(=O)(=O)N1CCC(C(=O)N2CCC(C)CC2)CC1,/,3.8%[59 µM],2.7%,14.8%,-11.2%
CC(CN1CCOCC1)OC(=O)c1cccc(Cl)c1 (stereo not given),2.0%,31.4%,-16.9%,46.9%,4.0%
COc1ccccc1C(=O)NCc1n[nH]c(=S)n1Cc1ccccc1,0.2%,?,-3.0%,42.8%,35.5µM*
CCn1c(CNC(=O)Cc2ccc(OC)cc2)nnc1SCC(=O)c1ccc(Br)cc1,/,0.4%,4.9%,6.3%,-17.9%
COc1ccc(Br)cc1CN1CCN(C(=O)c2ccc(OC)c(OC)c2)CC1,-9.2%,15.8µM*,50.1µM*,?,14.1µM*
N=C1/C(=C/c2ccc(-c3cccc(C(=O)O)c3)o2)C(=O)N=C2SC(CC(=O)N3CCOCC3)=NN12,/,?,25.1µM*,?,20µM*
OC(CCN1CCCCC1)c1ccc(-c2ccccc2)cc1 (stereo not given),/,3.5%,-1.6%,13.4%,-7.6%
COc1ccc(NCC(=O)N/N=C/C=C\c2ccccc2)cc1,?,28.2µM*,?,-11.1%,?
CC(=O)N1CCc2cc(S(=O)(=O)NC(Cc3ccccc3)C(=O)Nc3cccc(C)c3)ccc21 (stereo not given),/,?,/,21.3%,-19.3%
O=C(Nc1nnc(C2=COCCO2)o1)c1ccc(Cl)cc1,2.1%,-11.4%[59 µM],56.2µM*,32.6%,79.4µM*
COc1ccc(C2C=C(c3cccs3)Nc3nc(CCCO)nn32)cc1 (stereo not given),-6.2%,39.8µM*,?,/,/
Cc1cc(Br)ccc1NC(=O)C1(S(=O)(=O)c2ccc(Cl)cc2)CC1,/,14.1%[59 µM],42.4%,88.5%,35.8%
O=C(CN1CCOCCOCCN(CC(=O)Nc2ccccc2)CCOCC1)Nc1ccccc1,5.4%,31.6µM*,-4.3%,43.4%,-5.6%
CCOC(=O)c1cc(C#N)c(SCC(=O)O)[nH]c1=O,6.0%,?,?,12.1%,31.6µM*
CCC(CC)C(=O)Nc1ccccc1C(=O)OCc1cc(=O)n2nc(C3CCCCC3)sc2n1,/,10.5%[59 µM],-7.7%,39.9%,-5.0%
CCOC(=O)C1CCN(C2=C(NS(=O)(=O)c3ccc(Cl)cc3)C(=O)c3ccccc3C2=O)CC1,?,4.47µM*,8.91µM*,?,11.2µM*
CCOc1ccc(N2CC(c3nc4ccccc4n3CCCOc3ccccc3OC)CC2=O)cc1 (stereo not given),/,-35.6%[59 µM],-5.5%,17.4%,-13.5%
COc1ccc(-c2noc(-c3ccc(C)cc3Cl)n2)cc1OC,/,-2.6%[59 µM],-3.3%,31.1%,-1.7%
COc1cccc(Oc2cc(Cl)nc(N)n2)c1,-3.8%,76.6%,-15.9%,30.3%,-15.8%
COc1cc(Cl)c(C)cc1NC(=O)CSC1=NCCS1,-0.3%,/,/,147.9%,36.2%
Cc1ccc(S(=O)(=O)N2CCN(c3nc(-c4cnccn4)nc4ccccc34)CC2)cc1,/,/,/,53.5%,-19.7%
O=C(Nc1ccccc1-c1ccccc1)C1CCCN(c2ncccn2)C1 (stereo not given),3.6%,-34.4%,2.5%,11.9%,-2.5%
COCCSc1nnc(NS(=O)(=O)c2ccc(F)cc2)s1,1.5%,31.6µM*,-26.7%,36.4%,-12.5%
